These results are taken from PubChem BioAssay (NCATS).

Several values for one entry are separate records, joined by “and”; a condition that tells them apart may be missing. Equal values may be shown once. Values without a mark were called inactive. Results filed as inconclusive are left out. Activity calls are given as the source filed them. Unless noted, the call rests on the fitted dose curve; in most records, active means well fitted curve in the direction sought with a large enough effect; inconclusive means small, poorly fitted or top-dose-only effect, or another doubt; inactive means no such curve, though single readings can be large; an effect the other way counts as inactive or inconclusive.

The target of assay [1] is Tumor necrosis factor (Homo sapiens) (UniProt P01375). Description: qHTS assay to identify small molecules that stimulate Tumor Necrosis Factor-alpha (TNF-alpha) secretion (AID 651757; active means well fitted curve in the direction sought with a large enough effect in the signal ratio; the % refers to the signal ratio; further: 0% is about no effect). The method, boiled down: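 THP-1 cells, 3000/well; compound 17 hrs, 37 C; add cryptate/XL665 anti-TNF-alpha antibody pair; 3 hr RT; TR-FRET (HTRF) read of secreted TNF-alpha. Quantitative HTS format.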
A general note: Quantitative high-throughput screening tests each substance at several concentrations.

Assay [2] can be described thus: qHTS assay for environmental chemicals that activate the Aryl hydrocarbon Receptor (AhR) signaling pathway (AID 651777). Further: % of control where 0% means no effect; nearly all actives have a fitted effect of over 15% in size. The settings on record: 1A2-DRE human hepatoma cells, luciferase, 24 h; activation: stronger effect = higher value. An outline of the steps: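 Human hepatoma 1A2-DRE cells, stably carrying a dioxin response element and CYP1A2 promoter driving luciferase, were exposed to compounds for 24 hr at 37 C and 5% CO2. Luciferase signal was then read after 30 min One-Glo at room temperature.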

Assay [3] deals with Peroxisome proliferator-activated receptor alpha (Homo sapiens) (UniProt Q07869). As to the kind of experiment: qHTS assay for small molecule agonists of the peroxisome proliferator-activated receptor alpha (PPARalpha) signaling pathway (AID 651778). Further: % of control where 0% means no effect. To be noted: PathHunter PPARalpha complementation, chemiluminescence, 6 h; max response: stronger effect = higher value. The method, boiled down: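 Enzyme-fragment complementation assay in which ligand-bound PPARalpha translocates and forms an active enzyme that generates chemiluminescence. Cells were plated overnight, exposed to compound for 6 hr at 37 C, and then given detection reagent for 60 min at room temperature.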

Assay [4] has as its target Arylsulfatase A (Homo sapiens) (UniProt P15289). Description: qHTS screen for enhancers of Arylsulfatase A (ASA1): LOPAC Validation Assay (AID 720538). The method, boiled down: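 Cell-based enhancement test: residual ASA activity in SV40-transformed I179S patient fibroblasts is measured by pNCS turnover (0.5mM final, 14h, room temperature) following 48h compound incubation; higher fluorescence indicates activation.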

Assay [5] can be described thus: qHTS for compounds that reverse cellular toxicity of Amyloid beta (A-beta) peptide in yeast: LOPAC Validation Assay (AID 720559).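 Further: plate controls were DMSO for no effect and equimolar ferric chloride plus clioquinol rescue for full effect.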 The method, boiled down:
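Here, A-beta-toxic yeast grow with test compounds at 30 C for 48 hr before optical density at 600 nm is recorded; data are normalized against DMSO and the FeCl3-clioquinol control.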

Assay [6] in a line: qHTS for Activators of Parkin Expression: LOPAC Validation Assay (NLuc Reporter) (AID 720572). An outline of the steps: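 NLuc signal, read 10 min after reagent and following a prior FLuc read, is normalized to DMSO (0) and positive controls (100%). Cells: neuronal Parkin-promoter coincidence reporter line; compounds tested 7-point, 24 h, 37 C, 5% CO2.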
A short description of assay [7]: qHTS for Activators of Parkin Expression: LOPAC Validation Assay (FLuc Reporter) (AID 720573). An outline of the steps:
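Readout is FLuc luminescence from neuronal reporter cells (Parkin promoter, FLuc plus NLuc) after 24 h compound exposure in dose response. Values normalized to neutral DMSO and positive-control compounds.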

Assay [8] is described as follows: qHTS assay for small molecule agonists of the antioxidant response element (ARE) signaling pathway measured by Nrf2-dependant transcriptional activity (AID 720636; active means well fitted curve in the direction sought with a large enough effect in the repeat runs; an effect the other way counts as inactive or inconclusive; further: % of control where 0% means no effect). An outline of the steps:
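ARE-luc HepG2 cells carrying an Nrf2-responsive luciferase reporter were plated in medium with 1% dialyzed FBS, left 6 hr at 37 C to attach, then exposed to compound for 16 hr. Luciferase luminescence was read after ONE-Glo addition.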

Assay [9] can be described thus: qHTS assay for small molecule antagonists of the retinoid-related orphan receptor gamma (ROR-gamma) signaling pathway - cell viability counter screen (AID 720652; active means well fitted curve in the direction sought with a large enough effect in the repeat runs; an effect the other way counts as inactive or inconclusive;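 further: compound exposure lasted 16 hr before ATP read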; further: potency means the concentration at half of the fitted maximal effect). An outline of the steps:
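CHO RORE-LUC/TET-ROR line, 1,000 cells/well, 37 C 5% CO2 5 hr; cpd or DMSO + doxycycline induction, 16 hr. CellTiter-Glo, 30 min RT, luminescence = ATP content.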

A short description of assay [10]: qHTS assay for small molecule agonists of the antioxidant response element (ARE) signaling pathway measured by Nrf2-dependant transcriptional activity - cell viability counter screen (AID 720653; active means well fitted curve in the direction sought with a large enough effect in the repeat runs; an effect the other way counts as inactive or inconclusive; further: potency means the concentration at half of the fitted maximal effect; on max response: on the % scale 0 is the no-effect control and ±100 the full control effect). The settings on record: ARE-bla HepG2 viability, CellTiter-Glo ATP luminescence, 16 h; max response: stronger effect = lower value. An outline of the steps:
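ARE-bla HepG2 cells treated with compounds for 16 h at 37C; this counter screen measures viability as intracellular ATP by CellTiter-Glo luminescence after 30 min at room temperature.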

Assay [11] in a line: qHTS assay for small molecule agonists of the antioxidant response element (ARE) signaling pathway (AID 651741; active means well fitted activation curve with a large enough effect in the signal ratio; the % refers to the signal ratio; further: potency means the concentration at half of the fitted maximal effect; on activation: % of control where 0% means no effect). The method, boiled down:
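HepG2 ARE-bla reporter cells, 2,000/well; 5 h settle at 37 C/5% CO2; compound pin transfer (23 nL, DMSO); 16 h at 37 C; LiveBLAzer B/G FRET substrate, 2 h RT; fluorescence intensity read.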

Assay [12] in a line: qHTS assay for small molecule activators of the nuclear factor-kappa B (NF-kB) signaling pathway (AID 651749; active means well fitted activation curve with a large enough effect in the signal ratio; the % refers to the signal ratio; further: series mostly up to about 77 µM; % of control where 0% means no effect). The settings on record: NF-kB-bla ME-180 cells, beta-lactamase FRET ratio, 16 h; stronger effect = higher value. An outline of the steps: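 NF-kB-bla ME-180 cells, 2,000/well; 23 nL compound or DMSO pinned; 16 hr, 37C/5% CO2; beta-lactamase FRET read-out.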
The nature of assay [13]: qHTS assay for small molecule disruptors of the mitochondrial membrane potential - 1 hr assay (AID 651754; calls by dose curve; further: potency means the concentration at half of the fitted maximal effect; nearly all actives have a fitted effect of over 35% in size). The method, boiled down: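 Read-out: dye fluorescence at 490 nm ex/535 nm em (monomers) and 540 nm ex/590 nm em (aggregates) in HepG2 cells. Compound exposure 1 hr at 37C, followed by 30 min dye loading.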
Assay [14] is described as follows: qHTS assay for small molecule disruptors of the mitochondrial membrane potential - 5 hr assay (AID 651755; calls by dose curve; further: potency means the concentration at half of the fitted maximal effect; nearly all actives have a fitted effect of over 40% in size). An outline of the steps: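 Read-out: ratiometric Mito-MPS fluorescence, green monomer (ex 490/em 535) vs red mitochondrial aggregate (ex 540/em 590). HepG2 cells treated 5 hr at 37C before 30 min dye loading.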
Assay [15] concerns the target Nuclear receptor ROR-gamma (Homo sapiens) (UniProt P51449). Description: qHTS assay for small molecule antagonists of the retinoid-related orphan receptor gamma (ROR-gamma) signaling pathway (AID 651802). Further: nearly all actives have a fitted effect of over 60% in size. Further: potency means the concentration at half of the fitted maximal effect. An outline of the steps:
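Luciferase read-out: ONE-Glo luminescence after 30 min at room temperature, following 16hr doxycycline induction at 37C, 5% CO2 of CHO cells with TET-inducible ROR and RORE-LUC reporter; decreased luminescence = reduced reporter activity.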

In assay [16] the target is Hexokinase-4 (Homo sapiens) + Glucokinase regulatory protein (Homo sapiens) (UniProt P35557+Q14397). As to the kind of experiment: qHTS assay for inhibitors of recombinant human GCK-GKRP interaction: Diaphorase-coupled assay (AID 743205). An outline of the steps: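 Signal derives from resorufin generated by diaphorase, linked to GCK turnover of glucose (5 mM) and ATP (0.4 mM). Enzyme complex was added after a 20-minute compound preincubation and monitored for 30 minutes.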

A short description of assay [17]: qHTS assay for small molecule activators of the p53 signaling pathway (AID 651743; active means well fitted activation curve with a large enough effect in the signal ratio, not every such curve was filed as active; the % refers to the signal ratio; further: series mostly up to about 92 µM; % of control where 0% means no effect). To be noted: HCT-116 p53RE-bla, beta-lactamase FRET ratio, 16 h; activation: stronger effect = higher value. The method, boiled down: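 Reporter: beta-lactamase driven by p53 response elements, stably integrated in HCT-116 cells. Cells seeded at 4,000/well, 5 h preincubation, compound (DMSO) 16 h at 37 C; B/G FRET substrate 2 h RT; fluorescence intensity read.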

Sequence of Hexokinase-4 (Homo sapiens) + Glucokinase regulatory protein (Homo sapiens) (P35557 whole entry, looked up): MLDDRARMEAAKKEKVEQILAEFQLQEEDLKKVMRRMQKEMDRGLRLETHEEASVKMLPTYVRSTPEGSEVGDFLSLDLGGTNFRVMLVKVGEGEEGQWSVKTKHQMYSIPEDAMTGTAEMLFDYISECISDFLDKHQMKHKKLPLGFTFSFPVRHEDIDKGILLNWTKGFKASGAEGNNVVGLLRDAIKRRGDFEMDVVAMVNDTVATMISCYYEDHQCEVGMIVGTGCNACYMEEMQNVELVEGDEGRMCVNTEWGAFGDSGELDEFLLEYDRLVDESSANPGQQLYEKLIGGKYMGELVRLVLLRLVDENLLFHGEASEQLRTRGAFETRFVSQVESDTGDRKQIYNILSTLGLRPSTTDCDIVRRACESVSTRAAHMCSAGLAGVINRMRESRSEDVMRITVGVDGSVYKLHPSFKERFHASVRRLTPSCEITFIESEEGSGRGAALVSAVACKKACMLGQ
Sequence of Hexokinase-4 (Homo sapiens) + Glucokinase regulatory protein (Homo sapiens) (Q14397 whole entry, looked up): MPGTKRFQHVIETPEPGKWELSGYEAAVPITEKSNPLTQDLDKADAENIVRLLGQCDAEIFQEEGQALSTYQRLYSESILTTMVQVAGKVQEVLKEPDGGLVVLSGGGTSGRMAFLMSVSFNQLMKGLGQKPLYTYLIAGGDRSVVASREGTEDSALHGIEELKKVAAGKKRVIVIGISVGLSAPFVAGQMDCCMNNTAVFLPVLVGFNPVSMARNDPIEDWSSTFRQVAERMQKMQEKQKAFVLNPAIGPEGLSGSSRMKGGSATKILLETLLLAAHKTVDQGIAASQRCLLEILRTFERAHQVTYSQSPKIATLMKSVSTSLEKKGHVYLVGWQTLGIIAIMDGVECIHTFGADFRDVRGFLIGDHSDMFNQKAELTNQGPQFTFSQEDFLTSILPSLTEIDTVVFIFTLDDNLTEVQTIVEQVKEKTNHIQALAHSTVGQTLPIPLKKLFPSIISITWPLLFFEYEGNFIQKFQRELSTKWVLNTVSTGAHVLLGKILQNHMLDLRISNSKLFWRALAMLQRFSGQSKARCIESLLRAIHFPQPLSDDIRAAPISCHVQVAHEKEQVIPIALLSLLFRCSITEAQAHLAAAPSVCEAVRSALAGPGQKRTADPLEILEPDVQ
Sequence of Nuclear receptor ROR-gamma (Homo sapiens) (P51449 whole entry, looked up): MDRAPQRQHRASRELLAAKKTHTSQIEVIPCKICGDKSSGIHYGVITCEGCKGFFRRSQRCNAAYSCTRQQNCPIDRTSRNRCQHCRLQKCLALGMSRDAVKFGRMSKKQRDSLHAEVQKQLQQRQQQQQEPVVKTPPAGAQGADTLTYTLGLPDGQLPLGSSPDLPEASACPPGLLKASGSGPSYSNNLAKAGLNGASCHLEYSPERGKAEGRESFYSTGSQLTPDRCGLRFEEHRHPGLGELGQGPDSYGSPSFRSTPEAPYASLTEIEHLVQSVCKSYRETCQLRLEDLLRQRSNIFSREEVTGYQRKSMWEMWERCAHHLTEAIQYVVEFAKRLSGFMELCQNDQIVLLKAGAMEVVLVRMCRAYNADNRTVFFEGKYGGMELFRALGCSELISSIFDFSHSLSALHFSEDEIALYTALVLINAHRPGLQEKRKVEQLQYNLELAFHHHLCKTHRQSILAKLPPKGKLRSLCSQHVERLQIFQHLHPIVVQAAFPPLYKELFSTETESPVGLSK
Sequence of Peroxisome proliferator-activated receptor alpha (Homo sapiens) (Q07869 whole entry, looked up, the tested form may be a part): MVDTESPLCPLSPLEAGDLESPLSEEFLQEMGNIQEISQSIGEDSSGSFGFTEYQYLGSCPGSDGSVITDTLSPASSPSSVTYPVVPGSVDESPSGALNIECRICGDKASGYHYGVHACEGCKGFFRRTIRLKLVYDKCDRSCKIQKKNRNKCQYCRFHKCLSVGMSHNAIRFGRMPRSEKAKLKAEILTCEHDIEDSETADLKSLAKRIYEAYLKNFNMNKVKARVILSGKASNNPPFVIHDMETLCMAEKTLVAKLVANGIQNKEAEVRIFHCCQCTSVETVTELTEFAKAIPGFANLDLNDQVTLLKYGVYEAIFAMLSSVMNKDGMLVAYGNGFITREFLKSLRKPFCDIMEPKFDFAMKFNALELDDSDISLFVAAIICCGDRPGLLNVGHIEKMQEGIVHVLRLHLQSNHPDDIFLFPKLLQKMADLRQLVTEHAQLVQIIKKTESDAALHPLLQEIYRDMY
Sequence of Tumor necrosis factor (Homo sapiens) (P01375 whole entry, looked up): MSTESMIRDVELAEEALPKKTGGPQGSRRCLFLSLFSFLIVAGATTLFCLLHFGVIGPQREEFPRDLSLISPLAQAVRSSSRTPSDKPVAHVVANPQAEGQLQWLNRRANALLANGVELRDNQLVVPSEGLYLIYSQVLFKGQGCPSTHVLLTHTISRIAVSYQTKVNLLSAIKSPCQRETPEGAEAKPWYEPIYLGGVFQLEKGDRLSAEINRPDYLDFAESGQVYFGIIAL
Sequence of Arylsulfatase A (Homo sapiens) (P15289 whole entry, looked up): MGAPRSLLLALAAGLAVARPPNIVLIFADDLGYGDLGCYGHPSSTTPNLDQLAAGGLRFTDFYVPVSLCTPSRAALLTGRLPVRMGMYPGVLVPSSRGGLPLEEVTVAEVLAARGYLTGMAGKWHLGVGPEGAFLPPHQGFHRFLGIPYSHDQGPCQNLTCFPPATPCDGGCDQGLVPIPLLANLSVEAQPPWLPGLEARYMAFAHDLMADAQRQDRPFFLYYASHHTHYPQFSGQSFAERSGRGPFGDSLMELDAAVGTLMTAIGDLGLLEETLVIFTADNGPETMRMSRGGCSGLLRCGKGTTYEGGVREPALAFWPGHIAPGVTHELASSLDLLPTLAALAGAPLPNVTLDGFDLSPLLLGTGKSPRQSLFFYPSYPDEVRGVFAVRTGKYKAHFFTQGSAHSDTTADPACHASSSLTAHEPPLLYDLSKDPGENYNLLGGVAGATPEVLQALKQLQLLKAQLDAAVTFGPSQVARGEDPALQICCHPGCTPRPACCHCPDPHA

`CC(C)C(=O)Nc1ccc([N+](=O)[O-])c(C(F)(F)F)c1`: the call in assay [1], in assay [5], in assay [6] and in assay [8] was inactive. Also, in assay [2], the activation was 3.62% and 3.92%. Besides, the max response was -5.17% and -3.96% in assay [3]; -4.94% and -9.28% in assay [10]. Further, the Potency result in assay [4], in assay [7] and in assay [9] was “inactive” throughout.
For the compound `Clc1ccc(C(c2ccccc2Cl)C(Cl)Cl)cc1` (stereo unspecified), the Potency was 66.8 µM (active) in [11]; 29.8 µM (active) in assay [13]; 37.6 µM (active) in assay [14]; 33.5 µM (active) in assay [15]; 59.6 µM (active) in [9]. Besides, the activation was 2.3% in assay [12]; 2.12% and 0.378% in [2]. The result in assay [1], in assay [5], in [6] and in assay [8] was inactive. The max response in [3] is 18.7%; in [10], -18.3% and -6.45%. Also, the Potency entry in assay [4], in assay [7] and in [16] was “inactive” in each case.
On to `Cn1c(=O)c2c(ncn2C)n(C)c1=O`, for which the Potency entry in [11], in [15], in assay [4], in assay [7], in [9] and in assay [16] was “inactive” throughout. In addition, the activation in [17] was -3.61% and -3.49%; in assay [2] it was -0.0272% and 0.654%. Moreover, the call in assay [1], in [5], in assay [6] and in assay [8] was inactive. Further, the max response in [3] was -7.69% and -2.94%; in assay [10] it was 6.29% and 2.32%.
Take `NS(=O)(=O)c1cc2c(cc1Cl)NCNS2(=O)=O`: the Potency result in assay [11], in [15], in assay [4], in [7] and in assay [9] was “inactive” in each case. Also, the activation in assay [17] is -0.393% and 4.88%; in assay [2], 0.0029% and 2.21%. The outcome in assay [1], in assay [5], in [6] and in [8] was inactive. The max response is -0.533% and -1.17% in assay [3]; 0.152% and 15.5% in assay [10].
Consider `CN(Cc1cnc2nc(N)nc(N)c2n1)c1ccc(C(=O)N[C@@H](CCC(=O)O)C(=O)O)cc1`, for which the results for the Potency in assay [11] and in [10] were 0.154 µM (active) and 0.0447 µM (active), respectively. For the same compound, the max response in [3] is -3.74%. The Potency entry in assay [4], in assay [7] and in assay [16] was “inactive” in each case. Besides, the compound was called inactive in assay [5], in assay [6] and in [8].
On to `CCC1(c2ccccc2)C(=O)NCNC1=O`, for which the Potency entry in [11], in assay [15], in assay [4], in assay [7] and in [9] was “inactive” in each case. Besides, the activation in assay [17] was -3.22% and -3.23%; in assay [12] it was 0.499% and -0.837%; in [2], -1.18% and 8.62%. The result in assay [1], in assay [5], in assay [6] and in assay [8] was inactive. The max response is -5.03% and -3.26% in assay [3]; 3.8% and 3.23% in assay [10].
